Screening results as filed in PubChem.
Compounds with a hit are over-represented: about 11% of the library has one in this group of screens.
VACV Venus inh: vaccinia inhibition (Venus reporter) | Potency, µM (highest dose often 36.5 µM), hits mostly inhibitors | actives 0.46% (n = 330,000) | Vaccinia virus Venus reporter expression, fluorescence; calls by dose curve; tested in A549 cells; further: nearly all actives have a fitted effect of over 30% in size
Pf growth 96h: P. falciparum growth inhibition at 96 hour, primary screen for plastid delayed-death inhibitors; AID 504834; Potency, µM (titrated, usually from 28.7 µM), actives largely listed as inhibitors; actives 6.9% (n = 320,000); P. falciparum luciferase reporter growth, 96 h
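Readout is luminescence from an integrated firefly luciferase in P. falciparum. Red cells, 2% hematocrit and 0.05% parasitemia final, were cultured with compound through two parasite generations (96 hours) at 37 C, 5% CO2.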
HCV inhibitor: HCV inhibition; actives 3.4% (n = 340,000); Huh7.5.1 HCVcc-Cre infection, luciferase reporter, 44 h; Potency, µM (doses to about 41.8 µM), hits mostly inhibitors
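Reporter virus HCVcc-Cre (~0.5 moi) infects cells exposed to compound; seeding density 1,000 cells/well with 4 h settling beforehand. Luminescence, 15 sec read, taken 44 h post-infection following a 15 min RT substrate incubation.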
NS1 inh: inhibitors of influenza NS1 protein function | Potency, µM (doses to about 46.1 µM) | actives 0.4% (n = 270,000) | AID 2326; calls by dose curve; further: actives are rising curves; nearly all actives have a fitted effect of over 50% in size
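Recovery from NS1-induced slow growth read by OD600 in budding yeast switched to galactose assay medium (pH 6.0, -URA) at 1:100 dilution. Compound 23 nl per well; the matching strain lacking NS1 serves as control.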
Vaccinia mCherry: vaccinia inhibition (mCherry reporter); Vaccinia virus mCherry reporter infection, fluorescence; Potency, µM (series often up to 36.5 µM), usual class: inhibitors; actives 0.63% (n = 310,000); AID 720579; calls by dose curve; tested in A549 cells; further: nearly all actives have a fitted effect of over 35% in size
Pf growth 48h: P. falciparum growth inhibition at 48 hours (one generation); P. falciparum luciferase growth in erythrocytes, 48 h; Potency, µM (top dose mostly 28.7 µM), usual class: inhibitors; actives 5.9% (n = 310,000)
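Erythrocytes infected with P. falciparum carrying an integrated firefly luciferase reporter (2% hematocrit, 0.1% parasitemia final) were exposed to compounds in RPMI 1640 with 0.5% Albumax at 37 C, 5% CO2. Growth inhibition was scored as reduced luminescence.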
A number is an active result; – = inactive; ? = inconclusive; · = no result shown; [ ] = another dose, or the depositor's remark. Unless noted, the call rests on the fitted dose curve; in most records, active means well fitted inhibition curve with a large enough effect; inconclusive means small, poorly fitted or top-dose-only effect, or another doubt; inactive means no such curve, though single readings can be large or run the other way.

SMILES	VACV Venus inh	Pf growth 96h	HCV inhibitor	NS1 inh	Vaccinia mCherry	Pf growth 48h
COc1ccccc1OCC(O)Cn1c(=N)n(Cc2ccccc2)c2ccccc21 (stereo not given)	·	?	?	–	·	9.3µM
O=[N+]([O-])c1cccc(-c2csc(Nc3ccccc3)n2)c1	?	?	1.6µM	–	?	–
Cc1ccc2nc(Cl)c(/C=N/NC(=O)[C@H]3C[C@@H]3c3ccccc3)cc2c1	–	2.08µM	?	–	–	?
c1ccc(Sc2nc(N3CCCCC3)nc(N3CCCCC3)n2)nc1	·	?	10µM	–	·	?
COc1ccccc1N1C(N)=NC(N)=NC12CCCCC2	–	13.1µM	–	–	–	?
C[C@H](Cn1cnc2c(N)ncnc21)OCP(=O)(O)O	·	–	·	·	·	–
Cc1ccc(CCNS(=O)(=O)c2ccc3c(c2)NC(=O)CCS3)cc1	·	13.1µM	–	–	·	–
CCc1nnc(N/N=C/c2cc(C)c(C)cc2C)n1N	13µM	?	–	–	10µM	–
Cc1ccc(-c2nsc(SCC(=O)Nc3ccc4c(c3)OCO4)n2)cc1	–	–	–	–	–	–
CCN(CC)C(=O)c1nn(-c2ccccc2)c2c1C1CCC2(C)C1(C)C (stereo not given)	–	?	13µM	·	–	?
Cc1onc(-c2ccccc2)c1NC(=O)Nc1ccc(OC(F)F)cc1	·	4.65µM	–	–	·	6.57µM
CSc1ccc(Cl)c(C(=O)Nc2ccc(Cl)cn2)c1	–	7.4µM	–	–	–	–
c1ccc2c(c1)ccn2-n1ccc2ccccc21	–	·	·	·	?	·
CCC(=O)NCC(c1ccc2c(c1)OCO2)N1CCN(c2ccccc2)CC1 (stereo not given)	–	·	·	·	–	·
Cc1ccc(Cl)c(NC(=O)CCl)c1Cl	?	12µM	–	·	?	?
Cc1ccc(CN2C(=O)C(O)(c3c[nH]c4ccccc34)c3cc(Cl)ccc32)cc1 (stereo not given)	–	·	·	·	–	·
CC1CN(S(=O)(=O)c2cccc(C(=O)Nc3ccccc3N3CCCC3)c2)CC(C)O1 (stereo not given)	–	?	32µM	·	–	?
O=C(COc1ccccc1)N/N=C/c1ccc([N+](=O)[O-])o1	·	10.4µM	–	–	·	8.28µM
CCOC(=O)[C@H]1[C@H]2COc3ccc(C)cc3[C@@H]2N2C(=O)c3cc(F)c(F)cc3NC(=O)[C@@]12C	–	?	–	·	–	11.7µM
COc1cc2c(cc1OC)C(C)N(C(=O)c1cc3c(s1)-c1ccccc1OC3)CC2 (stereo not given)	–	–	11µM	?	–	–
O=[N+]([O-])c1cc(S(=O)(=O)N2CCCC2)ccc1O	–	–	–	–	–	?
CCCOP(=O)(OCCC)C(NC(=O)C(C)(C)C)c1ccccc1 (stereo not given)	·	–	–	–	·	–
Nn1cnnc1SCC(=O)Nc1ccc2c(c1)OCO2	–	–	–	·	–	–
CCOCCN1CCN(C2c3ccccc3CSc3ccccc32)CC1 (stereo not given)	–	·	22µM	·	–	·
O=C(COC(=O)c1ccccc1[N+](=O)[O-])Nc1cc(S(=O)(=O)N2CCOCC2)ccc1N1CCCC1	–	–	–	–	–	–
SMILES	VACV Venus inh	Pf growth 96h	HCV inhibitor	NS1 inh	Vaccinia mCherry	Pf growth 48h
CCOCCn1c(=NC(=O)c2cc(Cl)sc2Cl)sc2cc(S(N)(=O)=O)ccc21	·	–	–	–	·	–
Cc1ccc(Cn2cnc3sc4c(c3c2=O)CCC4)c(C)c1	–	1.85µM	?	–	–	?
CCc1ccc(OC)c(-c2csc(N)n2)c1	–	11.7µM	?	–	–	–
CCn1c(C)nc2cc(C(=O)n3cc(C(=O)c4cc(F)ccc4O)cn3)ccc21	·	0.828µM	–	–	·	–
CCN(CC)C(=O)c1[nH]cnc1C(=O)N[C@@H](Cc1ccccc1)C(=O)OCc1ccccc1	–	–	–	–	–	–
COc1ccccc1NC(=O)C1=C(C)NC2=C(C(=O)CC(c3ccc(OC)c(OC)c3)C2)C1c1coc2ccccc2c1=O (stereo not given)	–	–	–	–	–	12µM
CCOc1ccc(N2CC(c3nc4ccccc4n3Cc3ccccc3F)CC2=O)cc1 (stereo not given)	–	·	·	·	–	·
